# Screens: PubChem BioAssay, several laboratories
# Hits are enriched below; roughly 1.3% of the tested compounds scored in any of these assays.
# ADAM10 inh = human ADAM10 inhibitors, primary screen, biochemical, QFRET, HTS. recombinant ADAM10, EDANS/DABCYL FRET peptide cleavage, 3 h. Disintegrin and metalloproteinase domain-containing protein 10 (Homo sapiens), O14672. AID 720582, 2013. actives 0.62% (n = 370,000). inhibition, % at 7 µM;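 active = inhibition above a per-campaign cutoff equal to the mean of compounds falling between control-based bounds plus 3 SD, cut at about 20% in these data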;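 also: 0% = DMSO wells while the 100% control is not disclosed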
# Target sequence (O14672 214-748 limits assumed): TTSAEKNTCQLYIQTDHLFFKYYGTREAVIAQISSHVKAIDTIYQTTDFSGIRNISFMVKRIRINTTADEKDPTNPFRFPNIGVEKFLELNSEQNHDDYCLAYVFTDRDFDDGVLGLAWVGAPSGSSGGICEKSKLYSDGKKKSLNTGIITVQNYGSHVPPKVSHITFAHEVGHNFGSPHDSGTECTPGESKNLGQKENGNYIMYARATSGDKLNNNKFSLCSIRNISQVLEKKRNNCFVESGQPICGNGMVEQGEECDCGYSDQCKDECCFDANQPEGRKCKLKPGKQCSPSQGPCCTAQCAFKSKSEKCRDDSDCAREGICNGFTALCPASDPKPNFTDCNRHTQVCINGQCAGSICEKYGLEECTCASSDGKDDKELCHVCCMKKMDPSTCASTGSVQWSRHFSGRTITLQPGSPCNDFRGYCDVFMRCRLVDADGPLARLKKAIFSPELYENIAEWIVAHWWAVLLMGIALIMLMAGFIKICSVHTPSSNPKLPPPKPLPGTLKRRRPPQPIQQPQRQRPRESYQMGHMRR
# GC-B act = human GC-B receptor activators, primary screen, HEK293 GC-B cells, cGMP TR-FRET, EC30 CNP | Atrial natriuretic peptide receptor 2 (Homo sapiens), P20594 | AID 1920062, 2024 | 0% at EC30 CNP, 100% saturating CNP | actives 0.11% (n = 370,000) | activation, % at 10 µM;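 active = activation at 10 µM reaching about 35% in either raw or pattern-adjusted values, limit read from the data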
# GC-A act = GC-A stimulated cGMP production enhancers – HEK293 GC-A cells, cGMP TR-FRET, EC30 ANP, primary screen. Atrial natriuretic peptide receptor 1 (Homo sapiens), P16066. 0% at EC30 ANP, 100% saturating ANP. activation, % at 10 µM. actives 0.14% (n = 370,000); in the data active = activation above about 40%
# ADAM17 inh = ADAM17 inhibitors, primary screen, biochemical, QFRET; recombinant ADAM17, EDANS/DABCYL FRET peptide cleavage; actives 0.83% (n = 370,000); inhibition, % at 6.95 µM;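 active = inhibition above the mean of compounds lying between control limits plus 3 SD, set per campaign, cut at about 8.5% in these data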;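 also: 0% = DMSO-only wells as the low control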
# ADAM10 confirm = human ADAM10 inhibitors, confirmation, biochemical, QFRET, triplicate. shares compounds with ADAM10 inh. ADAM10 QFRET peptide cleavage, EDANS fluorescence. inhibition, % at 6.95 µM. actives 1% (n = 2,100). AID 743208, 2013;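 active = inhibition above about 20% chosen separately for each screening run, limit read from the data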;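 also: 0% = DMSO wells and 100% = marimastat wells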
# ADAM17 counter = ADAM17 inhibitors, counter-screen for ADAM10 exosite inhibitor project, biochemical, QFRET, high throughput; shares compounds with ADAM10 inh; ADAM17 QFRET peptide cleavage, EDANS fluorescence; inhibition, % at 6.95 µM; actives 0.5% (n = 2,100); AID 743214, 2013;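 active = mean triplicate inhibition above the solvent-only control wells' mean plus 3 SD, cut at about 12% in these data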;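 also: 0% = DMSO wells and 100% = marimastat wells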
# ADAM10 counter = ADAM10 inhibitors, counter-screen for ADAM17 exosite inhibitor project, biochemical, FRET, human ADAM10; shares compounds with ADAM17 inh; recombinant ADAM10, EDANS/DABCYL FRET peptide cleavage, 3 h; inhibition, % at 6.95 µM; actives 47% (n = 2,900); AID 743256, 2014;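 active = mean inhibition over the triplicate runs exceeds the activity threshold set in the earlier primary screen, cut at about 20% in these data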;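 also: 0% = DMSO wells and 100% = marimastat wells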
# ADAM17 confirm = ADAM17 inhibitors, hit retest, confirmation, biochemical, QFRET peptide cleavage; actives 65% (n = 2,900); inhibition, % at 6.95 µM; shares compounds with ADAM17 inh; recombinant ADAM17, EDANS/DABCYL QFRET peptide cleavage; AID 743257, 2014;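 active = mean inhibition across replicates above the hit cutoff set in the primary screen, cut at about 8.5% in these data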;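 also: 0% = DMSO wells and 100% = marimastat wells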
# * = called active by the depositor; nt = not tested or not shown.
SMILES,ADAM10 inh,GC-B act,GC-A act,ADAM17 inh,ADAM10 confirm,ADAM17 counter,others
CCC(=Nc1cc(OC)ccc1OC)c1c(O)[nH]c(=O)[nH]c1=O,21*,-21,-19,1,2,0,
CC[C@@H]1C[C@H]2CC[C@H](O2)[C@H](C)C(=O)O[C@@H](C)C[C@@H]2CC[C@@H](O2)[C@@H](C)C(=O)O[C@H](C)C[C@H]2CC[C@H](O2)[C@H](C)C(=O)O[C@@H](C)C[C@@H]2CC[C@@H](O2)[C@@H](C)C(=O)O1,-7,-6,-9,-1,nt,nt,
c1ccc(Cn2nnnc2C2CN=C(c3ccccc3)c3ccccc3N2)cc1 (stereo not drawn),-1,-23,-16,-3,nt,nt,
OCCN1C2CCC1CC(O)(c1ccc(F)cc1)C2 (stereo not drawn),-2,0,0,-2,nt,nt,
O=c1[nH]c2ccccc2n1C1CCN(C(c2cc3ccccc3o2)c2nnnn2Cc2ccccc2)CC1 (stereo not drawn),23*,4,1,8,10,3,
CC1(C)C2([N+](=O)[O-])CN3CC1([N+](=O)[O-])CN(C2)C3c1ccccn1 (stereo not drawn),-2,5,2,-3,nt,nt,
Oc1ccccc1C1NCc2ccccc2-n2cccc21 (stereo not drawn),13,-11,4,5,nt,nt,
CCN(CCNc1ccc([N+](=O)[O-])c2cccnc12)S(=O)(=O)c1ccccc1,-10,-7,-6,-2,nt,nt,
Clc1cccc(N2Cc3cc(-c4ccccc4)ccc3-n3nncc3C2)c1,-9,-4,0,-1,nt,nt,
O=c1[nH]c2ccccc2n1C1CCN(C(c2cccc3ccccc23)c2nnnn2Cc2ccccc2)CC1 (stereo not drawn),18,-4,-11,6,nt,nt,
COC(=O)C1=C(c2ccc(OC)c(OC)c2)C[C@@H]2CC[C@H]1N2C(=O)NCCOc1ccccc1Cl,-2,8,-3,-3,nt,nt,
COC(=O)C1=C(c2ccc(-c3ccccc3)c(F)c2)C[C@@H]2CC[C@H]1N2C(=O)NCCOc1ccccc1Cl,28*,7,-2,17*,7,2,ADAM10 counter=28*;ADAM17 confirm=17*
O=c1[nH]c2ccccc2n1C1CCN(C(c2ccccc2OC(F)(F)F)c2nnnn2-c2ccc3c(c2)OCCO3)CC1 (stereo not drawn),33*,4,-16,15*,11,2,
COc1ccc(-n2nnnc2C(c2cccc(OC)c2OC)N2CCC(n3c(=O)[nH]c4ccccc43)CC2)cc1 (stereo not drawn),3,-2,-6,3,nt,nt,
Cc1ccc(NP(=O)(Oc2ccccc2F)Oc2ccccc2F)cc1,21*,-6,-4,3,1,0,
CCCNC(=O)N1[C@H]2CC[C@@H]1C(C(=O)OC)=C(c1ccc(-c3ccccc3)c(F)c1)C2,26*,10,-2,16*,0,0,ADAM10 counter=19;ADAM17 confirm=10*
CC(Cc1ccc(O)cc1)NCC(O)c1ccc(O)c(O)c1 (stereo not drawn),-9,-3,-3,-3,nt,nt,
CCN(CCNc1ccc([N+](=O)[O-])c2cccnc12)S(=O)(=O)c1ccc(Cl)cc1,22*,-4,-7,7,5,1,
COC(=O)C1=C(c2ccc(-c3ccccc3)c(F)c2)C[C@@H]2CC[C@H]1N2C(=O)NCCO,7,-3,0,1,nt,nt,
CCc1ccc(NP(=O)(Oc2ccccc2F)Oc2ccccc2F)cc1,26*,-4,1,12*,6,2,ADAM10 counter=35*;ADAM17 confirm=20*
O=c1[nH]c2ccccc2n1C1CCN(C(c2cccs2)c2nnnn2-c2ccc3c(c2)OCCO3)CC1 (stereo not drawn),20*,2,-7,7,8,2,
COc1cccc(NP(=O)(Oc2ccccc2Cl)Oc2ccccc2Cl)c1,23*,-3,-13,10*,8,3,ADAM10 counter=45*;ADAM17 confirm=18*
Cc1nc2ccc(Br)cc2c(=O)n1-c1ccc([N+](=O)[O-])c(C(F)(F)F)c1,23*,0,-3,5,1,0,
COc1cccc(C(c2nnnn2-c2ccc3c(c2)OCCO3)N2CCC(n3c(=O)[nH]c4ccccc43)CC2)c1OC (stereo not drawn),21*,-2,-7,4,7,1,
Cc1nc2ccccc2c(=O)n1-c1cc([N+](=O)[O-])cc([N+](=O)[O-])c1,11,3,0,-1,nt,nt,
SMILES,ADAM10 inh,GC-B act,GC-A act,ADAM17 inh,ADAM10 confirm,ADAM17 counter,others
COc1ccccc1N,-3,-4,2,1,nt,nt,
CCC1C(c2ccccc2)NC(c2ccccc2)CC1(O)c1ccc(F)cc1 (stereo not drawn),21*,-3,-1,5,4,1,
C[C@@H]1CNCCN1c1ccc(N2CC[C@@H](O)C2)c(C#N)c1,-42,2,-1,-7,nt,nt,
COc1ccc(C(c2nnnn2-c2c(C)cccc2C)N2CCC(n3c(=O)[nH]c4ccccc43)CC2)cc1 (stereo not drawn),23*,1,-7,9.7*,6,2,
O=C1NCN(c2ccccc2)C12CCN(C(c1cccc3ccccc13)c1nnnn1Cc1ccccc1)CC2 (stereo not drawn),21*,-4,-4,9.9*,11,4,ADAM10 counter=41*;ADAM17 confirm=17*
O=C1NCN(c2ccccc2)C12CCN(C(c1ccnc3ccccc13)c1nnnn1Cc1ccccc1)CC2 (stereo not drawn),-11,-1,-13,-4,nt,nt,
COc1ccc(-n2nnnc2C(c2cccc3ccccc23)N2CCC3(CC2)C(=O)NCN3c2ccccc2)cc1 (stereo not drawn),21*,1,-3,9,10,3,
